The panel holds about 83,000 compounds, 20% with a hit somewhere; the sample as a whole holds those more often.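 Note: values are percent growth. 100 is the growth of untreated cells, values between 100 and 0 indicate rising inhibition; between -100 and 0 indicates cell death.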 Values without a mark were called inactive. The source made the active and inactive calls. The calls were made as follows: active = growth percent below 10; inactive = the rest.
How the values were obtained:
Experiment in all cases: NCI-60 one-dose screen, 48 h (100 = growth as untreated, 0 = no growth, -100 = all killed)
Conditions in all cases: 10 µM unless noted
SR leukemia = test system: SR leukemia
RPMI-8226 leukemia = test system: RPMI-8226 leukemia
OVCAR-8 ovarian = test system: OVCAR-8 ovarian
OVCAR-5 ovarian = test system: OVCAR-5 ovarian
OVCAR-4 ovarian = test system: OVCAR-4 ovarian
SK-OV-3 ovarian = test system: SK-OV-3 ovarian
OVCAR-3 ovarian = test system: OVCAR-3 ovarian
NCI/ADR-RES ovarian = test system: NCI/ADR-RES ovarian
T-47D breast = test system: T-47D breast
MDA-MB-435 melanoma = test system: MDA-MB-435 melanoma
SW-620 colon = test system: SW-620 colon
MCF7 breast = test system: MCF7 breast
HCT-116 colon = test system: HCT-116 colon
HCC-2998 colon = test system: HCC-2998 colon
KM12 colon = test system: KM12 colon
IGROV1 ovarian = test system: IGROV1 ovarian
HS 578T breast = test system: HS 578T breast
BT-549 breast = test system: BT-549 breast

Row | Structure (SMILES) | growth (SR leukemia) | growth (RPMI-8226 leukemia) | growth (OVCAR-8 ovarian) | growth (OVCAR-5 ovarian) | growth (OVCAR-4 ovarian) | growth (SK-OV-3 ovarian) | growth (OVCAR-3 ovarian) | growth (NCI/ADR-RES ovarian) | growth (T-47D breast) | growth (MDA-MB-435 melanoma) | growth (SW-620 colon) | growth (MCF7 breast) | growth (HCT-116 colon) | growth (HCC-2998 colon) | growth (KM12 colon) | growth (IGROV1 ovarian) | growth (HS 578T breast) | growth (BT-549 breast)
1 | NS(=O)(=O)c1cnccc1-n1ccc(=O)c(S(N)(=O)=O)c1 | 86.5% | 60.4% | 100% | 89.7% | 95.2% | 81.1% | 93.3% | 98.5% | 84.5% | 91.7% | 97% | 88.8% | 92.5% | 104% | 93.3% | – | – | –
2 | CCCN1CCN(c2ccc3nc(-c4ccc5nc(-c6cc(OC)c(OC)c(OC)c6)[nH]c5c4)[nH]c3c2)CC1 | 34.6% | 95.3% | 75.5% | 116% | 89.9% | – | 76.9% | 100% | 65.9% | 55.1% | 75.7% | 23.8% | 55.1% | 94.2% | – | 101% | 54.1% | 83.2%
3 | Fc1ccc(Nc2nc3nonc3nc2Nc2ccc(F)cc2)cc1 | 7.15% (active) | 6.64% (active) | 8.53% (active) | -16.7% (active) | 5.75% (active) | 3.75% (active) | 1.97% (active) | 3.98% (active) | – | 5.74% (active) | 9.46% (active) | 3.66% (active) | – | 13.1% | 3.91% (active) | 32.6% | -1.86% (active) | –
4 | Cc1cccc(-c2cc(O)c(C(=O)N3CCOCC3)s2)c1 | 25.5% | 41.7% | 46% | 92.1% | 77.3% | – | 15% | 6.7% (active) | 18.9% | -50% (active) | 28% | 19.5% | 27.7% | 63.2% | 25.5% | 50% | 53.8% | 51.2%
5 | CCCCNC(=O)c1cc(NCc2cc(O)ccc2O)ccc1O | 41.1% | 19.3% | 87.6% | 107% | 90.8% | – | 54.2% | 95% | 58.1% | 96.8% | 110% | 67.7% | 86.2% | 96.4% | 78.4% | 98.4% | 88% | 46.1%
6 | COc1cc2c(O)n(CCCn3ccnc3)c3c4cnc5cccc(c(=O)c3c2cc1OC)c54 | 25% | 19.4% | 35.3% | 83.1% | 50.9% | – | 44.7% | 98.3% | -6.91% (active) | 51% | 20.4% | 10.8% | – | 70.4% | 61% | 46.2% | 73.8% | 27.6%
7 | O=C(c1ccccc1)c1ccc(N2C(=O)C3C4c5ccccc5C(/C=C/C(=O)c5ccccn5)(c5ccccc54)C3C2=O)cc1 (centres undefined) | 13.7% | 3.95% (active) | 26.4% | 29.9% | 32.4% | – | -54.1% (active) | 20.5% | 27% | 4.74% (active) | 3.76% (active) | 19% | -27.4% (active) | 25.3% | 9.88% (active) | -19.8% (active) | 9.77% (active) | 22.2%
8 | CC(=[N-])N1CCC[C@@H](Nc2c3ccccc3nc3ccccc23)C1.[Cl][Pt].[NH-]CCC[NH-] | 17.1% | 30.1% | 39.1% | 39% | 20.4% | – | 3.95% (active) | 85% | 14.8% | 81.9% | 20.5% | 10.6% | 14.9% | 49.7% | 49% | 17.2% | 51.7% | 79%
9 | CCCN1CCN(c2ccc3nc(-c4ccc5nc(-c6ccc(OCC)c(OCC)c6)[nH]c5c4)[nH]c3c2)CC1 | 20.9% | -18.9% (active) | -11% (active) | -15.2% (active) | -59.9% (active) | – | -63.7% (active) | 79.4% | 10.7% | -88.2% (active) | -65.9% (active) | -59.5% (active) | -83.4% (active) | -79.5% (active) | -54.8% (active) | -13.2% (active) | -37.2% (active) | -64% (active)
10 | C=CCOc1cccc(/C=C2\SC(=Nc3ccc(O)cc3)NC2=O)c1 | 17.1% | -14.4% (active) | 27.4% | 27.9% | 32% | – | 6.17% (active) | 7.2% (active) | 60.9% | -45.2% (active) | 23.4% | 7.91% (active) | 5.94% (active) | 10.6% | 6.22% (active) | 20.3% | 18% | -16.3% (active)
11 | COc1ccc(C2CC(c3ccccc3)=NN2c2nc(C)c(C(C)=O)s2)cc1 (centres undefined) | 97.7% | 99% | 101% | 105% | 97.1% | – | 98.5% | 102% | 99.7% | 103% | 96.1% | 94.7% | 97.3% | 107% | 102% | 103% | 93.3% | 110%
12 | CCc1c(C(=O)N[C@@H]2c3cc(Cl)ccc3CC[C@@H]2O)[nH]c(C)c1C(C)=O | 52.5% | 59.7% | 71.4% | 97.9% | 95.9% | – | 81.8% | 82.7% | 70.4% | 97.4% | 90.1% | 85.3% | 51% | 95.4% | 71.6% | 59% | 77.5% | 80.7%
13 | CN(C)CN1CCN(c2ccc3nc(-c4ccc5nc(-c6ccc(C(F)(F)F)cc6)[nH]c5c4)[nH]c3c2)CC1 | 17.7% | 19.1% | 53% | 114% | -4.77% (active) | – | 89.7% | 97.9% | 61.4% | 40.9% | 27% | 9.58% (active) | – | 84.7% | 26.5% | 78.7% | 52.8% | 86.2%
14 | O=C1NC(=S)S/C1=C\N1N=C(c2ccc(Cl)cc2)CC1c1ccc(F)cc1 (centres undefined) | 46.9% | 69.7% | 81.3% | 94.7% | 91.4% | – | 86.4% | 87% | 72.2% | 97.2% | 92.1% | 71.9% | 81.9% | 100% | 87.4% | 96.2% | 84.8% | 100%
15 | Cc1nc(Nc2ccccn2)sc1C(=O)/C=C/c1ccc(Br)cc1 | 16.9% | 42.5% | 78.2% | 95.2% | 81.9% | – | 48.4% | 57.7% | 45.7% | 14.6% | 45.7% | 8.46% (active) | 72.6% | 103% | 24.2% | 77.7% | 77.9% | 83.3%
16 | CN1CCN(c2ccc3nc(/N=C/c4ccc5sc(-c6ccc([N+](=O)[O-])cc6)nc5c4)sc3c2)CC1 | 91.9% | 101% | 99.6% | 107% | 105% | – | 112% | 104% | 96% | 102% | 116% | 94.7% | 107% | 101% | 105% | 114% | 114% | 92.4%
17 | CCCCN1CCN(c2ccc3nc(-c4ccc5nc(-c6ccc(OCC)c(OCC)c6)[nH]c5c4)[nH]c3c2)CC1 | 14.3% | -25.4% (active) | -11.9% (active) | 37.7% | -77.4% (active) | – | -87.3% (active) | 73% | 39.9% | -41.2% (active) | -80.3% (active) | -69.6% (active) | -79.7% (active) | -80.4% (active) | -65.6% (active) | 15.1% | 35.2% | -23% (active)
18 | C=C1C(=O)O[C@H]2[C@H]1CC/C(C(=O)NCCCCCCCCNC(=O)/C1=C/CC[C@@]3(C)O[C@H]3[C@H]3OC(=O)C(=C)[C@@H]3CC1)=C\CC[C@@]1(C)O[C@@H]21 | 20.2% | 33.6% | 93.4% | 97.1% | 73.1% | – | 33.1% | 103% | 28.4% | 86.8% | 14.2% | 37.9% | 29.7% | 97.2% | 93.1% | 63.3% | 90.5% | 51%

Reference: PubChem BioAssay (NCI)
